MARV entry inh – blocks Marburg virus binding to or entry into cells; Potency, µM (series often up to 37.8 µM), for inactives: at the highest dose activity change, negative = inhibition, hits mostly inhibitors; AID 540276; 300,000 tested, 1.8% active; Marburg virus pseudotyped entry inhibition, cell reporter; calls by dose curve; tested in HEK293 cells; also: potency is read from the fitted curve at half-maximal effect
Vaccinia Venus – inhibitors of vaccinia virus (Venus reporter); Potency, µM (series often up to 36.5 µM), for the others: at the top dose activity change, negative = inhibition, most hits filed as inhibitors; 330,000 tested, 0.46% active; Vaccinia virus Venus reporter expression, fluorescence; calls by dose curve; tested in A549 cells; also: potency is read from the fitted curve at half-maximal effect; nearly all actives have a fitted effect of over 30% in size
HCMV inh – human cytomegalovirus inhibition | activity change, negative = inhibition, % at 57.5 µM | 410,000 tested, 4.5% active | HFF cells, HCMV-luciferase reporter, 72 h; stronger effect = lower value; in the data active = activity change below about -60%; inconclusive = no clear call, values can overlap the other calls; inactive = above about -39%
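HFF cells seeded 16 h at 37C, treated with compounds, infected with luciferase-reporter HCMV at MOI 1 PFU/cell; luciferase read at 72 h post infection, normalized to buffer-only and Salinomycin controls.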
LASV entry inh – Lassa virus entry inhibition; Potency, µM (doses to about 37.9 µM), without a hit: at the top dose activity change, negative = inhibition, actives largely listed as inhibitors; AID 540256; 300,000 tested, 1.2% active; Lassa virus pseudotype entry inhibition, cell reporter; calls by dose curve; tested in HEK293 cells; also: potency is read from the fitted curve at half-maximal effect; nearly all actives have a fitted effect of over 50% in size
FMDV antiviral – antivirals against foot and mouth disease virus; FMDV antiviral cell-based qHTS; Potency, µM (series often up to 57.9 µM), for inactives: top-dose activity change, negative = inhibition, hits mostly inhibitors; AID 1159524; 410,000 tested, 1.2% active; calls by dose curve; tested in HEK293T cells; also: read-out not given here; potency is read from the fitted curve at half-maximal effect; nearly all actives have a fitted effect of over 45% in size
VACV mCherry inh – vaccinia inhibition (mCherry reporter). 310,000 tested, 0.63% active. AID 720579. Potency, µM (top dose mostly 36.5 µM), inactives show at the highest dose activity change, negative = inhibition, hits mostly inhibitors. Vaccinia virus mCherry reporter infection, fluorescence; calls by dose curve; tested in A549 cells; also: potency is read from the fitted curve at half-maximal effect; nearly all actives have a fitted effect of over 35% in size
* = called active by the depositor; i = inactive; u = inconclusive; x = no result given; ! = repeats disagree; [ ] = another dose, or the depositor's remark. Only some compounds are listed: those with a hit (about 6.5% of all), similar ones and a draw of the others. % is scaled to controls: 0 for no effect and ±100 for the full control effect.

SMILES	MARV entry inh	Vaccinia Venus	HCMV inh	LASV entry inh	FMDV antiviral	VACV mCherry inh
NNC(=O)c1c[nH]c2ccc(OCc3ccccc3)cc12	9%[46.1 µM]	-17%	-31	-17%	0%	-24%
C/C(=N/NC(=O)c1ccc(C)s1)c1cccc(NC(=O)COc2ccc(Cl)cc2Cl)c1	u	3%	-35	-25%	15%	x
O=C(/C=C/c1ccc(Cl)cc1)Nc1cc(S(=O)(=O)N2CCOCC2)ccc1N1CCOCC1	u	u	-31	4.5µM*	-16%	u
O=C(OCCN1C(=O)c2cccc3c(N4CCOCC4)ccc(c23)C1=O)c1ccc(Cl)cc1Cl	u	-21%	-29	u	16µM*	u
Cc1ccc(CNC(=S)Nc2ccc(C)c([N+](=O)[O-])c2)cc1	28%	-9%	4	20%	-24%	i
O=[N+]([O-])c1nn(-c2ccc3c(c2)OCCO3)n(O)c1=Nc1ccc(Cl)cc1	u	-21%	-91*	u	x	-29%
Cc1cc(C)nc(N/N=C/c2cc(C)n(CC(F)(F)F)c2C)n1	-25%	x	-75*	u	17%	x
CCc1ccccc1NC(=O)CN(C)C(=O)Cn1cnc2ccc(Cl)cc2c1=O	1%	-25%	0	-1%	-26%	-9%
Cc1sc2nc(CN3CCOCC3)nc(Cl)c2c1C	u	-26%	-17	-12%	0%	-6%
CC(C)(C)OC(=O)C[C@@H]1C/C=C\C[C@@H](CC(=O)N[C@H](CO)Cc2ccccc2)C(=O)N2CCC[C@H]2COC1=O	x	-9%	-36	x	-23%	5%
CCN(CC(=O)Nc1c(F)cccc1F)C(=O)CCNC(=O)c1ccccc1OC	-17%	-11%	-35	0%	-5%	i
O=C(Nc1ccc(Cl)c(C(F)(F)F)c1)C1CCN(S(=O)(=O)c2cccc3nonc23)CC1	u	-12%	u	u	32µM*	-14%
CC(=O)Oc1c(I)cc(I)cc1C(=O)Nc1ccc(Cl)cc1	u	u	-99*	13µM*	u	10µM*
COc1cc(-c2nc3cnccn3c2Nc2ccc(C(C)C)cc2)ccc1O	u	u	-92*!	u	40µM*	u
Cc1ccc(NNc2c(C)nc3ccccc3nc2=O)cc1	-10%[46.1 µM]	-17%	-67*	-28%	19%	u
Cc1cc(O)c(C(=O)/C=C/c2ccc(Cl)cc2)c(=O)o1	22%	7%	101	23%	25µM*	-8%
O=C(O)COc1ccc(-c2nccc(-c3ccccn3)n2)cc1	-14%[46.1 µM]	3%	-71*	u	u	10%
Cc1ccccc1Nc1oc(-c2ccccc2)nc1-c1ccc(C(F)(F)F)cc1	17%[14.2 µM]	x	x	u	x	x
CCOc1ccc(C(C)NC(=S)NC2CCCCC2)cc1 (centres undefined)	x	x	u	x	-9%	x
CC#CCN1c2ccccc2[C@]23C[C@@H](C(=O)OC)N(C(=O)C4CCC4)C2=NC(C(=O)OC)=C(C(=O)OC)[C@H]13	x	-6%	-75*	x	-26%	-24%
Cc1cc(C)nc(NN=C(c2ccccc2)c2ccccc2)n1	10µM*	-10%	u	u	-14%	-1%
CCOC(=O)c1ccc(CN(Cc2ccc(F)cc2)S(=O)(=O)c2ccc(F)c(C(=O)Nc3c(C)cccc3C)c2)cc1	x	-20%	u	13%[46.1 µM]	-9%	-10%
CN1CCN(C(c2cccc(C(F)(F)F)c2)c2nnnn2Cc2ccccc2)CC1 (centres undefined)	15µM*	-22%	-7	u	x	-10%
Cc1cc(C)c2c(=O)cc(CSc3nnc(-c4ccccc4)n3C)[nH]c2c1	x	-1%	-17	18%[46.1 µM]	u	-4%
O=C(C[n+]1ccc(/C=C/c2c[nH]c3ccccc23)c2ccccc21)c1ccccc1	x	-4%	x	x	x	-14%
SMILES	MARV entry inh	Vaccinia Venus	HCMV inh	LASV entry inh	FMDV antiviral	VACV mCherry inh
Cc1cc(/C=N/n2cnnc2)c(C)n1-c1ccc(OCc2ccc(Cl)cc2Cl)cc1	8.9µM*	u	x	7.1µM*	-46%	x
O=C(Nc1ccc2nc(SCC(=O)N3CCOCC3)sc2c1)c1ccccc1Cl	14%[46.1 µM]	-26%	-83*	3%[46.1 µM]	u	-20%
Cc1ccc(N2C(N)=C(C#N)C(c3ccsc3)C3=C2CC(C)(C)CC3=O)cc1 (centres undefined)	u	-23%	-101*	u	-26%	-23%[1.46 µM]
CCOc1ccccc1N(CC(=O)Nc1ccccc1)S(=O)(=O)c1ccccc1	x	x	-98*	x	10%	x
O=C1[C@H]2[C@H]3[C@H](O)[C@H](O)C/C(=N\OC[C@@H](O)COCc4ccco4)[C@H]3CC[C@H]2C(=O)N1Cc1ccccc1	-4%[14.2 µM]	x	x	x	x	x
CCOc1ccccc1N(CC(=O)NC(C)(C)C)C(=O)CCC(=O)Nc1nccs1	x	x	-25	x	1%	x
Nc1c(C(=O)NCc2ccc3c(c2)OCO3)c2nc3ccccc3nc2n1CCCN1CCOCC1	u	u	-19	u	x	u
Cc1ccc(OCC(=O)c2cc(C)n(CC(F)(F)F)c2C)c([N+](=O)[O-])n1	-3%[46.1 µM]	-18%	-30	-22%[46.1 µM]	-22%	i
C=CCN1C(=S)N=NC1c1ccccc1 (centres undefined)	8%	x	x	x	x	x
CC(C)(C)OC(=O)NCCCCCNC(=O)c1[nH]cnc1C(=O)Nc1ccccc1	x	-30%	26	x	-29%	u
COC1C(O)C(C)OC(OC2CCC3(C)C(CCC4C3C(O)CC3(C)C(C5=CC(=O)OC5)CCC43O)C2)C1O (centres undefined)	u	0.35µM*	-99*	u	-21%	0.25µM*
CCn1c(=O)c2cc(C(=O)NC3CCC(C)CC3)sc2c2ccccc21 (centres undefined)	29%[46.1 µM]	-16%	-67*	10%[46.1 µM]	-3%	-2%
COC(=O)[C@@H]1CC[C@H](C)[C@@H](c2ccc(C)cc2)N1C(=O)c1ccc(C=NOC[C@H]2O[C@H](c3ccccc3)C=C[C@H]2Oc2ccc(OC)cc2)cc1	-7%[14.2 µM]	x	x	x	x	x
Cn1nc(C(=O)NCCN2Cc3ccccc3OC(c3ccsc3)C2)c2ccccc2c1=O (centres undefined)	x	-3%	x	x	-5%	-8%
Cc1ccsc1/C=N/Nc1ccc(C(=O)O)cc1	x	x	-28	x	8.9µM*	x
Cc1ccc(N(CCC(=O)O)S(=O)(=O)c2ccccc2)cc1	u	-18%	-21	1%	-11%	i
Cc1ccc(NC(=O)OC(C)N2CCCCC2)cc1NC(=O)OC(C)N1CCCCC1 (centres undefined)	5µM*	-13%	-13	u	-2%	-2%
Nc1ccccc1-[n+]1c(-c2ccccc2)cc(-c2ccccc2)cc1-c1ccccc1	8.9µM*	-17%	u	u	u	-25%
COc1ccc(CC(=O)Nn2c(-c3ccccc3)nc3ccccc3c2=O)cc1	u	-15%	-2	u	u	-22%
Cc1cc(C(=O)N/N=C/c2ccncc2)c(C)o1	-13%	-1%	18	-5%	0%	-14%
Cc1cc(N=NC(=O)c2ccccc2O)c2ccccc2c1O	u	x	-73*	-21%	-18%	x
CCN(CC)c1cc(CS(=O)c2ccccc2)nc(-c2ccccc2)n1 (centres undefined)	u	0%	-61*	-9%	-29%	-3%
COc1ccc(-n2c(N)c(C(=O)NCc3ccco3)c3nc4ccccc4nc32)cc1OC	-17%[46.1 µM]	-9%	-81*	-4%	-10%	u

Assay outcomes (PubChem BioAssay)
